Compound activity from PubChem.
Gal4-VP16 FLuc: VP16 counterscreen qHTS for inhibitors of ROR gamma transcriptional activity; 3.5% of 310,000 active; Potency, µM (series often up to 53.6 µM), actives largely listed as inhibitors; Drosophila S2 Gal4-VP16 UAS-luciferase, luminescence, 20 h;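 further: Gal4-VP16 expression switched on by copper sulfate through the metallothionein promoter; nearly all actives have a fitted effect of over 50% in size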
RORg inh: qHTS for inhibitors of ROR gamma transcriptional activity; Potency, µM (highest dose often 53.6 µM), most hits filed as inhibitors; 5.4% of 310,000 active; Drosophila S2 Gal4-RORgamma UAS-luciferase reporter, 20 h; Nuclear receptor ROR-gamma (Mus musculus), P51450; further: nearly all actives have a fitted effect of over 60% in size
Target sequence (P51450 whole entry, looked up, the tested form may be a part): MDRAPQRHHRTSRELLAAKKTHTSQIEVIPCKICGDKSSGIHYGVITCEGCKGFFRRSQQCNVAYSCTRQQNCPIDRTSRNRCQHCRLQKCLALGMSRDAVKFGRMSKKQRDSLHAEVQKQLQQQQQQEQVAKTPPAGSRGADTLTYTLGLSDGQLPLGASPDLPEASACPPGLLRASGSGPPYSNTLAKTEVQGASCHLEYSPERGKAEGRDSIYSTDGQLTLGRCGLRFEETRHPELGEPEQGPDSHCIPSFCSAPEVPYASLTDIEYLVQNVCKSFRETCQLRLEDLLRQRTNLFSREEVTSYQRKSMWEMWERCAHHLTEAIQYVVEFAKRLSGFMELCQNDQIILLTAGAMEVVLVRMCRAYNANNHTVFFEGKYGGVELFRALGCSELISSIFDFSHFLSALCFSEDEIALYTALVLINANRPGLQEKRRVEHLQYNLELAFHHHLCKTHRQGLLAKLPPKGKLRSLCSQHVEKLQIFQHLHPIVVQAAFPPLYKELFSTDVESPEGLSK
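Schneider cells (Drosophila), stable Gal4 DBD–ROR gamma + UAS-luc; 1 hr cmpd preincubation; Cu2+ induction 700 uM final; 20 hr ambient; luminescence.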
12-LOX inh: Primary qHTS assay for inhibitors of human arachidonate 12S-lipoxygenase (ALOX12): Round 2; Polyunsaturated fatty acid lipoxygenase ALOX12 (Homo sapiens), P18054; purified 12hLO, xylenol orange hydroperoxide absorbance; Potency, µM (highest dose often 108 µM), hits mostly inhibitors; 1.1% of 580,000 active; AID 1671190, 2021
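Hydroperoxide product was detected by ferrous iron/xylenol orange as the 573 to 405 nm absorbance ratio. Arachidonic acid at 40 uM (final) was turned over for 30 min at room temperature by 150 nM human 12hLO, pH 7.0 Hepes buffer, after 15 min compound preincubation.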
ELG1 repair inh: qHTS screen for small molecules that inhibit ELG1-dependent DNA repair in human embryonic kidney (HEK293T) cells expressing luciferase-tagged ELG1 | HEK293T ELG1-luciferase reporter, luminescence, 16 h; DNA damage induced by 5-fluorouridine | AID 504467, 2011 | 2.3% of 330,000 active | Potency, µM (series often up to 46.1 µM), most hits filed as inhibitors; further: nearly all actives have a fitted effect of over 55% in size
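Overnight (16 hr) co-exposure of 2,000 cells/well to 5-fluorouridine and compound at 37 °C preceded detection. Luciferase was quantified via ONE-Glo luminescence; loss of signal denotes inhibition.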
TDP1 cell CPT: qHTS for Inhibitors of human tyrosyl-DNA phosphodiesterase 1 (TDP1): qHTS in cells in presence of CPT; chicken DT40 Tdp1-/-;hTDP1 cells + 20 nM CPT, ATP luminescence, 48 h; Potency, µM (series often up to 46.2 µM), usual class: inhibitors; 12% of 420,000 active; AID 686979, 2013; further: nearly all actives have a fitted effect of over 55% in size
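Chicken DT40 Tdp1-/- cells stably complemented with human TDP1 were seeded at 400 cells/well in medium containing 20 nM camptothecin, exposed to pin-transferred compounds, and grown at 37 °C for at least 48 hr. Viability was read as ATP luminescence.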
DT40 TDP1 no CPT: qHTS for Inhibitors of human tyrosyl-DNA phosphodiesterase 1 (TDP1): qHTS in cells in absence of CPT; Potency, µM (series often up to 46.2 µM), most hits filed as inhibitors; DT40 Tdp1-/- hTDP1 cells, no CPT, ATP luminescence, 48 h; 15% of 420,000 active; further: nearly all actives have a fitted effect of over 55% in size
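Readout: luminescence from CellTiter-Glo after 30 min in the dark at RT. Cells: DT40 Tdp1-/- with stable hTDP1, 400/well. Exposure: compounds alone, ≥48 hr, 37 °C.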
Numbers stand for hits; - = inactive; ? = inconclusive; . = no result given; [ ] = another dose, or the depositor's remark. Shown are actives, neighbours in structure and some others; about 15% of the full set was active somewhere. The call rests on the fitted dose curve; in most records, active means well fitted curve in the direction sought with a large enough effect; inconclusive means small, poorly fitted or top-dose-only effect, or another doubt; inactive means no such curve, though single readings can be large; an effect the other way counts as inactive or inconclusive.

SMILES	Gal4-VP16 FLuc	RORg inh	12-LOX inh	ELG1 repair inh	TDP1 cell CPT	DT40 TDP1 no CPT
CN1/C(=C\C(=O)CN2CCN(C(c3ccccc3)c3ccccc3)CC2)C(C)(C)c2ccccc21	.	.	10µM	.	.	.
CCCc1nc2sc3ccccc3c(=O)c2c(=O)n1Cc1ccco1	-	-	?	-	?	?
C/C(=N\NC(N)=O)c1ccc(Br)cc1	.	.	-	.	.	.
CC(C)NC(=O)N1CCC2(CC1)CN(C(=O)Cc1ccccc1)CCO2	.	.	-[6.33 µM]	.	.	.
O=C(CCC(=O)N/N=C/c1ccccc1[N+](=O)[O-])N/N=C/c1ccccc1[N+](=O)[O-]	.	.	-	.	.	.
COc1ccccc1-n1[nH]c(C)c(Cc2ccccc2Cl)c1=O	.	.	-	.	.	.
CCOc1ccc2[nH]c(=O)c(CN(Cc3nnnn3Cc3ccco3)C3CCCCC3)cc2c1	-	-	?	10.3µM	?	11.6µM
Cc1ccc(-n2c(C)cc(C=C3C(=O)N(C)C(=O)N(C)C3=O)c2C)cc1	.	.	-	.	-	-
COc1ccc2occ(C(=O)c3ccccc3)c2c1	-	-	-	?	-	-
Cc1ccc(Cc2c(-c3ccc(C)cc3)nc3cc(C)ccn23)cc1	.	.	?	.	21µM	21µM
COc1ccccc1C1CCN(C(=O)c2cnn(-c3ccccc3)c2C)CC1	?	-	?	?	20.6µM	14.6µM
CCCn1c(C2CCCN2c2nc(-c3ccc(C)cc3)cs2)nc2ccccc21 (stereo not drawn)	?	3.5µM	-	?	?	?
Cc1oc2ncn(C)c(=O)c2c1C(=O)NC(C)c1ccccc1 (stereo not drawn)	.	.	-	.	-	-
O=C(CCc1ncc(-c2ccc(F)cc2F)o1)NC1=NCCS1	.	.	-	.	.	.
COc1ccc(S(=O)(=O)Nc2ccc3n(c2=O)C[C@H]2C[C@@H]3CN(C(=O)Nc3cc(OC)cc(OC)c3)C2)cc1	.	.	-	.	.	.
CCOc1ccc(CNC(=O)CC(C)S(=O)(=O)c2ccc3c(c2)NC(=O)CO3)cc1OC (stereo not drawn)	.	.	-	.	.	.
O=C(NC1CCCN(c2cc(-c3ccc(F)cc3)[nH]n2)C1)c1nccc2ccccc12 (stereo not drawn)	.	.	-	.	.	.
O=C(Nc1ccc2nc(SCC(=O)N3CCc4ccccc43)sc2c1)c1ccc(F)cc1	.	.	-	.	10µM	8.2µM
C=CCc1ccccc1OCCSc1nc(-c2ccc(C(C)(C)C)cc2)nc2cc(=O)[nH]n12	.	.	-	.	23.1µM	?
O=C(c1ccco1)N1CCN(c2nc(C(F)(F)F)nc3c2nnn3Cc2ccccc2)CC1	-	-	-	?	18µM	?
Cc1cc(N2CCOCC2)n2ncc(-c3ccc(Cl)cc3)c2n1	?	-	-	?	-	-
O=c1[nH]c(N2CCN(c3ccccc3)CC2)nc2c1CCC2	-	-	-	-	-	?
Cc1cccc(C)c1-n1nnnc1C(c1ccnc2ccccc12)N1CCN(CCN(C)C)CC1 (stereo not drawn)	.	.	-	.	?	?
Cc1ccc(C)c(NC(=O)c2cc(S(=O)(=O)NCc3ccccc3)ccc2F)c1	.	.	-	.	?	?
COc1ccc(C(C)NC(=O)CCc2ncc(-c3ccccc3)o2)cc1F (stereo not drawn)	.	.	-	.	.	.
SMILES	Gal4-VP16 FLuc	RORg inh	12-LOX inh	ELG1 repair inh	TDP1 cell CPT	DT40 TDP1 no CPT
Cc1nc2cc(NC(=O)C(C)Oc3ccccc3)ccc2o1 (stereo not drawn)	.	.	-	.	.	.
COc1ccc(-c2cc3nc(C)cc(N4CCN(C(=O)c5ccoc5)CC4)n3n2)cc1	.	.	-	.	18µM	21µM
COCCn1nnnc1CN(Cc1cc2cc(OC)c(OC)cc2[nH]c1=O)C1CCCC1	-	-	-	?	-	-
Cc1cc(C)nc(N2CCC(C(=O)Nc3ccc(Oc4ccccc4)cc3)CC2)n1	-	-	-	-	5.8µM	8.2µM
Nc1[nH]c2cc([N+](=O)[O-])ccc2c1-c1ccccn1	?	?	?	-	15µM	?
Cc1ccc(Cl)c(Cn2cnc3c(cnn3C(C)(C)C)c2=O)c1F	.	.	-	-	.	.
CC(C)CCC(=O)N1CC(C(=O)N(C)C)C2(CCOCC2)C1 (stereo not drawn)	.	.	-	.	.	.
CC(C)CC(=O)NC(=S)Nc1ccc(CN2CCOCC2)cc1	-	4.5µM	-	-	-	-
CCOc1cccc(C(=O)Nc2ccc3oc(-c4ccc(C(C)(C)C)cc4)nc3c2)c1	.	.	-	.	?	2.9µM
COc1ccccc1/C=C/C=N/n1c(-c2ccco2)n[nH]c1=S	-	0.631µM	?	-	-	-
Cc1ccsc1/C=C/C1=Cc2c(sc(N)c2C#N)C(C)(C)C1	.	.	18µM	.	.	.
CCOC(=O)c1c(NC(=O)CSc2cn(CCNC(=O)c3ccccc3F)c3ccccc23)sc2c1CCC2	.	.	-	.	?	?
COc1ccc(C(C)(NC(C)=O)c2nc(-c3ccc(F)c(Cl)c3)cs2)cc1 (stereo not drawn)	.	.	?	.	18µM	23µM
Nc1c(Cl)ncnc1N/N=C/c1cccnc1	-	-	?	-	-	-
OCCCn1c(C2CCCN2c2nc(-c3ccc(Cl)cc3)cs2)nc2cc(Cl)c(N3CCCCC3)cc21 (stereo not drawn)	.	.	-	.	?	?
CCCCOc1ccc(Cc2n[nH]c(=S)n2N)cc1	-	-[10 µM]	8.9µM	-	?	?
CC(c1ccccc1F)n1cc(C(=O)NCc2ccncc2)nn1 (stereo not drawn)	-	2.8µM	-	-	-	-
CCCc1nn2c(=O)cc(COC(=O)c3ccc(NC(=O)CCc4ccccc4)cc3)nc2s1	.	.	-	.	-	-
COc1cc(OC)c2c(C)c(CC(=O)NCCN3CCOCC3)c(=O)oc2c1	.	.	-	.	.	.
Cc1ccccc1OCC(=O)OCC(=O)Nc1ncc(Cl)c(C)c1Cl	.	.	8.9µM	-	-	-
C(=C\c1ccncc1)/c1ccccc1	-	-	-	?	-	-
O=C1c2ccccc2C(=O)c2c1oc(C(F)(F)F)c2C(=O)c1ccccc1	-	-	?	?	12µM	16µM
